From PubChem BioAssay
This is a sample that favours compounds with a hit; in the whole collection about 8.3% have one here.
Chronic BCR inh: inhibitors of chronic active B-cell receptor signaling. AID 493014. Potency, µM (series often up to 46.1 µM), for the others: top-dose activity change, negative = inhibition, most hits filed as inhibitors. 340,000 compounds, 0.05% hits. ABC-DLBCL IkBa-CBG/CBR reporter, luminescence ratio, 4 h; active = well fitted inhibition curve with a large enough effect in the signal ratio, with a control signal flat, not every such curve was filed as active; inconclusive = small, poorly fitted or top-dose-only effect, or effect the other way, or a change in a side signal; the % refers to the signal ratio;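 note: potency is the fitted concentration of half-maximal effect; plate controls were basal doxycycline-induced cells for no effect and cells given 10 µM MG132 for full effect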
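Compounds up to 46 uM were incubated four hours with TMD8 cells whose green CBG68 luciferase is fused to IkappaBalpha; red CBR luminescence normalised the signal, and concentration-effect curves were fitted to fusion, red and ratio data.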
MCF10A rerep: DNA re-replication induction in MCF 10a cells. 350,000 compounds, 2.9% hits. MCF 10A DNA re-replication, Hoechst nuclear intensity, 48 h. Potency, µM (top dose mostly 46.1 µM), without a hit: at the highest dose activity, positive = re-replication, usual class: activators; note: potency is the fitted concentration of half-maximal effect; % of control where 0% means no effect; nearly all actives have a fitted effect of over 50% in size
Giardia killer: Giardia lamblia killing; activity change, % at 7.66 µM, hits read low; 340,000 compounds, 0.15% hits; Giardia lamblia trophozoite viability; in the data active = activity change below about -80%; inconclusive = between about -30% and that limit;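 note: parasites exposed to compound for two days anaerobically before the ATP read; % is set by controls: 0 for no effect and ±100 for the full control effect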
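Luminescent ATP signal served as the viability read-out, measured 15-30 min after adding ATP detection reagent to trophozoites that had been incubated with compounds for 48 hrs at 37 deg C anaerobically at 100 cells/well.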
RORg inh: ROR gamma (mouse) transcription inhibition. AID 2551. 310,000 compounds, 5.4% hits. Potency, µM (titrated, usually from 53.6 µM), for the others: at the highest dose activity change, negative = inhibition, hits mostly inhibitors. P51450. Drosophila S2 Gal4-RORgamma UAS-luciferase reporter, 20 h; note: potency is the fitted concentration of half-maximal effect; % is set by controls: 0 for no effect and ±100 for the full control effect; nearly all actives have a fitted effect of over 60% in size
Target sequence (P51450 whole entry, looked up, the tested form may be a part): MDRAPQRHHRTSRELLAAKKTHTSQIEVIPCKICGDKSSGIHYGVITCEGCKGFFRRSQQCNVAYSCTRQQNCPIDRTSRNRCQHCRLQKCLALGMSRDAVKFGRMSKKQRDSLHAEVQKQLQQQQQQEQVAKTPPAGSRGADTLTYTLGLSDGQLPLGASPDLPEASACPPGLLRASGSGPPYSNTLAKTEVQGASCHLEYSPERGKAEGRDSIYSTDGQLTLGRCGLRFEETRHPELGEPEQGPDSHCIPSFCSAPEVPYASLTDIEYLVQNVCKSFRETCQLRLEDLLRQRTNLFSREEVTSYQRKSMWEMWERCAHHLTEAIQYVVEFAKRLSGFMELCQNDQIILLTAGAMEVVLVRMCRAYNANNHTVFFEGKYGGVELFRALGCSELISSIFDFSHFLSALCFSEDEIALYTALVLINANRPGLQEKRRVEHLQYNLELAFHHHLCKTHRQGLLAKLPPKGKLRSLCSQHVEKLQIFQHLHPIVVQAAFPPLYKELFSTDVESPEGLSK
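Schneider cells (Drosophila), stable Gal4 DBD–ROR gamma + UAS-luc; 1 hr cmpd preincubation; Cu2+ induction 700 uM final; 20 hr ambient; luminescence.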
Gal4-VP16 FLuc: Gal4-VP16 reporter inhibition counter-screen | Drosophila S2 Gal4-VP16 UAS-luciferase, luminescence, 20 h | 310,000 compounds, 3.5% hits | Potency, µM (titrated, usually from 53.6 µM), for the others: at the highest dose activity, negative = inhibition, usual class: inhibitors;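 note: Gal4-VP16 expression switched on by copper sulfate through the metallothionein promoter; potency is the fitted concentration of half-maximal effect; % is set by controls: 0 for no effect and ±100 for the full control effect; nearly all actives have a fitted effect of over 50% in size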
SW480 rerep: DNA re-replication induction in SW480 cells; SW480 DNA re-replication, Hoechst DNA content imaging, 48 h; AID 624297; 340,000 compounds, 1.8% hits; Potency, µM (series often up to 46.1 µM), for inactives: at the top dose re-replication activation, hits mostly activators; note: potency is the fitted concentration of half-maximal effect; % of control where 0% means no effect; nearly all actives have a fitted effect of over 55% in size
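Image-based read-out: total Hoechst fluorescence of nuclei (405 nm excitation, 500-530 nm emission), with hits raising the fraction of high-intensity nuclei. SW480 colon cells incubated 48 hr with compounds at 37 C.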
* hit, by the source's call; [ ] = dose if it differs, or a comment. Unless noted, calls come from the whole dose curve; as a rule, active = well fitted curve in the direction sought with a large enough effect; inconclusive = small, poorly fitted or top-dose-only effect, or another doubt; inactive = no such curve, though single readings can be large; an effect the other way counts as inactive or inconclusive.

`CN1C(=O)/C(=C/c2ccccc2F)Sc2ccc(C(=O)NCC3CCCO3)cc21` (configuration not stated) gave Chronic BCR inh -10.1%, MCF10A rerep inconclusive, Giardia killer -18.7, RORg inh 16.3%, Gal4-VP16 FLuc -8.6% and SW480 rerep inconclusive.
O=C(/C=C\Nc1ccc2c(c1)OCO2)c1ccc2c(c1)OCO2 was read as Chronic BCR inh -3.6%, MCF10A rerep 20.6µM*, Giardia killer 20.4, RORg inh inconclusive, Gal4-VP16 FLuc inconclusive and SW480 rerep 2.8%.
`CNC(=S)N(CCc1ccc(S(N)(=O)=O)cc1)C1CC(=O)N(c2ccccc2F)C1=O` (configuration not stated) gave Chronic BCR inh -11.2%, MCF10A rerep 6.5%[9.22 µM], Giardia killer 22.0, RORg inh 14.7%, Gal4-VP16 FLuc 6.0% and SW480 rerep 5.8µM*.
For O=C(/C=C/c1ccccc1)NC(NC(=S)Nc1ccc(Cl)cc1Cl)C(Cl)(Cl)Cl (configuration not stated) the results were Chronic BCR inh inconclusive, MCF10A rerep 11.6µM*, Giardia killer 9.1, RORg inh inconclusive, Gal4-VP16 FLuc 5.01µM* and SW480 rerep inconclusive.
CC(C)OCCCNC(=O)c1cc(-c2cccs2)nc2ccccc12 was read as Chronic BCR inh 1.4%, MCF10A rerep inconclusive, Giardia killer 3.6, RORg inh -4.9%, Gal4-VP16 FLuc 1.9% and SW480 rerep -4.4%.
For CCc1nc(SCC(=O)N2c3ccccc3CC2C)c2c(C)c(C)sc2n1 (configuration not stated) the results were Chronic BCR inh inconclusive, MCF10A rerep inconclusive, Giardia killer -3.2, RORg inh 37.1%, Gal4-VP16 FLuc inconclusive and SW480 rerep 20.6µM*.
CC(=O)Nc1ccc(C(=O)Nc2nc(-c3ccccn3)cs2)cc1 was read as Chronic BCR inh 8.8%, MCF10A rerep 17.2%, Giardia killer 2.7, RORg inh 7.94µM*, Gal4-VP16 FLuc 3.6% and SW480 rerep 10.1%.
O=C(c1ccc2c(c1)N(Cc1cccc(Cl)c1)C(=O)c1ccccc1S2(=O)=O)N1CCN(Cc2ccccc2)CC1 was read as Chronic BCR inh 20.7%.
For CCCn1nnc(NC(=O)/C=C/c2ccc(C(C)C)cc2)n1 the results were Chronic BCR inh 9.4%, MCF10A rerep inconclusive, Giardia killer 51.9, RORg inh inconclusive, Gal4-VP16 FLuc inconclusive and SW480 rerep inconclusive.
For CCOC(=O)c1sc2ccc(S(=O)(=O)N3CCCCC3)cc2c1N the results were Chronic BCR inh inconclusive, MCF10A rerep inconclusive, Giardia killer -6.7, RORg inh inconclusive, Gal4-VP16 FLuc -7.4% and SW480 rerep 25.9µM*.
CCN1CCc2c(sc(NC(=O)c3ccc(S(=O)(=O)N4CCOCC4)cc3)c2C(=O)OC)C1 was read as Chronic BCR inh -5.1%, MCF10A rerep 14.6µM*, Giardia killer 0.8, RORg inh 8.7%, Gal4-VP16 FLuc -10.3% and SW480 rerep inconclusive.
For CC(=O)NC(=S)NNC(=O)C(c1ccccc1)c1ccccc1 the results were Chronic BCR inh -1.0%, MCF10A rerep 0.8%, Giardia killer -6.1, RORg inh 6.31µM*, Gal4-VP16 FLuc -5.9% and SW480 rerep 12.7%.
Screening Cn1c(SCCOc2ccccc2Cl)nnc1-c1cccs1 returned Chronic BCR inh inconclusive, MCF10A rerep 4.4%, Giardia killer -0.1, RORg inh inconclusive, Gal4-VP16 FLuc -12.4% and SW480 rerep -2.4%.
For CC(C)C(=O)Nc1ccc(-c2nc3ncccc3o2)cc1 the results were Chronic BCR inh inconclusive, MCF10A rerep 17.0%, Giardia killer -15.3, RORg inh inconclusive, Gal4-VP16 FLuc inconclusive and SW480 rerep 1.8%.
Screening O=C(O)c1ccc2cccnc2c1O returned Chronic BCR inh inconclusive, MCF10A rerep 2.2%, Giardia killer 0.9, RORg inh 14.1µM*, Gal4-VP16 FLuc -20.5% and SW480 rerep 5.6%.
O=c1oc(-c2ccc(O)c(O)c2)cc2cc(O)cc(O)c12 was read as Chronic BCR inh inconclusive, MCF10A rerep -10.9%, Giardia killer 2.1 and SW480 rerep 0.1%.
